# PubChem BioAssay (NCATS)
# Records with an inconclusive call do not appear. The source made the active and inactive calls. Unless noted, the call rests on the fitted dose curve; in most records, active means well fitted curve in the direction sought with a large enough effect; inconclusive means small, poorly fitted or top-dose-only effect, or another doubt; inactive means no such curve, though single readings can be large; an effect the other way counts as inactive or inconclusive.
# Tests used:
# [1] = target: Lysosomal acid glucosylceramidase (Homo sapiens) (UniProt P04062); assay: Glucocerebrosidase-p2 (AID 348; in the data active means potency below about 10 µM; further: potency means the concentration at half of the fitted maximal effect); conditions: purified GBA, blue fluorogenic substrate, 40 min
# Procedure, shortened: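 Compounds titrated from 0.6 nM upwards against 0.2 nM enzyme in pH 5.9 citric acid/KH2PO4, taurocholate, tween-20; blue fluorogenic substrate 80 uM, 40 min room temperature, stopped and read Ex 365/Em 440 for AC50.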
# [2] = AP1 Signaling Pathway (AID 357; active means well fitted curve in either direction with a large enough effect, not every such curve was filed as active; further: on the % scale 0 is the no-effect control and ±100 the full control effect); conditions: ME-180 AP-1-bla reporter, EGF-induced, beta-lactamase ratio, 5 h; at 7.69 µM (top of the series) unless noted
# Procedure, shortened: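 AP-1-bla ME-180 cells with beta-lactamase reporter under AP-1 response element, stimulated with EC50 EGF; compounds titrated, 5 hours at 37 degrees Celsius. CCF4 read at 460/530 nm ratio; positive and negative modulators judged by AC50.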
# [3] = target: Cytochrome P450 1A2 (Homo sapiens) (UniProt P05177); assay: p450-cyp1a2 (AID 410; calls by dose curve;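 further: -100% = full effect of reference inhibitor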); conditions: recombinant CYP1A2, luciferin-ME demethylation, luminescence; series mostly up to 57 µM
# Procedure, shortened: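 Inhibition was calculated relative to 57 uM furafylline (full inhibition). The reaction used human CYP1A2 at 20nM with Luciferin-ME at its Km, 100uM, driven by an NADPH-regenerating system for 60 min at room temperature.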
# [4] = NFAT Signaling Pathway (AID 444; active means well fitted curve in either direction with a large enough effect, not every such curve was filed as active;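 further: carbachol stimulus at about its EC50 of 1 µM final; on the % scale 0 is the no-effect control and ±100 the full control effect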); conditions: Jurkat NFAT-bla M1, carbachol, beta-lactamase ratio, 5 h; at 7.69 µM (top of the series) unless noted
# Procedure, shortened: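 Jurkat cells with NFAT-driven β-lactamase reporter and co-expressed M1 receptor, stimulated with carbachol (final 1 uM, ~EC50), compound titration, 5 h at 37 °C. CCF4 loaded 1 h at RT; 460/530 nm ratio gave %activity and AC50.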
# [5] = Stat Signaling Pathway (AID 446; active means well fitted curve in either direction with a large enough effect, not every such curve was filed as active;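 further: ME-180 cervical cancer cells given 40 pM IL-6 alongside compound; SIE-controlled beta-lactamase reporter measured as 460/530 nm FRET emission ratio; on the % scale 0 is the no-effect control and ±100 the full control effect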); conditions: ME-180 (cervical carcinoma) SIE beta-lactamase reporter, IL-6 stimulated, 5 h; at 7.69 µM (top of the series) unless noted
# Procedure, shortened: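 IL-6/STAT signaling read in ME-180 cells via an SIE beta-lactamase reporter. Stimulus was 40 pM IL-6 (its AC50) for 5 hrs, so both activation and inhibition register.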
# [6] = target: Glucocorticoid receptor (Homo sapiens) (UniProt P04150); assay: GR-GFP Redistribution (AID 450;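 active means compounds whose dose series gives a full or clear partial fitted curve of increased nuclear translocation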; further: potency means the concentration at half of the fitted maximal effect); conditions: U2OS GR-GFP nuclear translocation, laser cytometry, 2 h
# [7] = target: Glucocorticoid receptor (Homo sapiens) (UniProt P04150); assay: GR-EFC Redistribution (AID 451; calls by dose curve; further: potency means the concentration at half of the fitted maximal effect); conditions: CHO-K1 GR-EFC translocation, beta-gal luminescence, 2 h
# Procedure, shortened: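 CHO-K1 cells expressing nuclear EA and GR-ED fragments of b-gal; compounds titrated up to 46 uM final, 2 h at 37 C. GR nuclear translocation read as complemented b-gal luminescence after 1 h RT detection.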
# [8] = target: Mitogen-activated protein kinase 10 (Mus musculus) (UniProt Q61831); assay: JNK3 AlphaScreen Assay (AID 530; active means well fitted curve in either direction with a large enough effect, not every such curve was filed as active;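 further: kinase came from lysate of stimulated human HepG2 cells; signal reports phosphorylation of biotinylated GST-cJun 1-79 at Ser73 with 10 µM ATP; on the % scale 0 is the no-effect control and ±100 the full control effect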); conditions: JNK3 lysate, c-Jun phosphorylation; series mostly up to 57.1 µM
# Procedure, shortened: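 qHTS format: compounds tested as titrations against IL-1beta/TNF-alpha-activated HepG2 lysate JNK3 with biotin-GST-cJun substrate and 10 uM ATP at room temperature. Loss of anti-phospho-cJun AlphaScreen signal indicates inhibition.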
# [9] = target: 3',5'-cyclic-AMP phosphodiesterase 4B (Homo sapiens) (UniProt Q07343); assay: qHTS Assay for Inhibitors of PDE-IV (AID 607; active means well fitted activation curve with a large enough effect in the main read-out, with a control signal flat, not every such curve was filed as active; further: % of control where 0% means no effect); conditions: HEK293 ACTOne CNG channel cells, membrane potential fluorescence; series mostly up to 22.9 µM
# Procedure, shortened: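 Live HEK293 cells with a modified cyclic nucleotide-gated (CNG) channel report intracellular cAMP via membrane-potential dye fluorescence (ex 535/em 590 nm). Endogenous PDE-IV was targeted. Compounds were tested at up to 22.9 uM final; RO 20-1724 100 uM served as control.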
# [10] = qHTS Assay for Lipid Storage Modulators (AID 1519; calls by dose curve); conditions: Drosophila S3 cells, BODIPY lipid droplet/cell ratio, laser cytometry, cells loaded with oleic acid; for activity change, negative = inhibition: at 57.5 µM (top of the series)
# Procedure, shortened: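 Cells seeded at 5,000 per well were treated with compounds over a concentration series and loaded with oleic acid (400 uM, as added). Lipid droplet fluorescence (488 nm excitation, 500-530 nm channel) was read by laser-scanning cytometry and normalized to 20 uM Triacsin C.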
# [11] = target: Dual specificity protein kinase CLK4 (Homo sapiens) (UniProt Q9HAZ1); assay: qHTS Assay for Inhibitors of CDC-like Kinase 4 (Kinase-Glo Assay) (AID 1770); conditions: recombinant Clk4, Kinase-Glo ATP depletion luminescence; series mostly up to 66.7 µM; further: on the % scale 0 is the no-effect control and ±100 the full control effect; nearly all actives have a fitted effect of over 65% in size
# Procedure, shortened: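 Clk4 25 nM, RS peptide 100 uM, ATP 1 uM, pH 7.5 Tris, 10 mM MgCl2, 2.5 mM DTT; 4.5 h RT; ATP depletion read by Kinase-Glo luminescence.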
# [12] = target: Dual specificity protein kinase CLK4 (Homo sapiens) (UniProt Q9HAZ1); assay: qHTS Assay for Inhibitors of CDC-like Kinase 4 (ADP-Glo Assay) (AID 1771); conditions: recombinant CLK4, ADP-Glo luminescence; series mostly up to 80 µM; further: on the % scale 0 is the no-effect control and ±100 the full control effect; nearly all actives have a fitted effect of over 70% in size
# Procedure, shortened: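 Kinase reaction: Clk4 at 25 nM, RS repeat peptide substrate at 100 uM, ATP at 1 uM, 1 hr, room temperature. Product ADP detected as luciferase signal via ADP-Glo.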
# [13] = target: Dual specificity protein kinase CLK4 (Homo sapiens) (UniProt Q9HAZ1); assay: qHTS Assay for Inhibitors of CDC-like Kinase 4 (ADP-FP Assay) (AID 1795); conditions: Transcreener ADP fluorescence polarization; series mostly up to 50 µM;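 further: recombinant human CLK4 phosphorylating RS repeat peptide at 1 µM ATP; on the % scale 0 is the no-effect control and ±100 the full control effect; nearly all actives have a fitted effect of over 60% in size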
# Procedure, shortened: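 Kinase activity was followed as ADP output, converted from fluorescence polarization with a calibration curve. Reactions ran one hour at low ATP (1 uM) with RS peptide substrate.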
# [14] = target: Ubiquitin carboxyl-terminal hydrolase 1 (Homo sapiens) (UniProt O94782); assay: Inhibitors of USP1/UAF1: Pilot qHTS (AID 504865); conditions: purified USP1/UAF1, Ub-rhodamine cleavage fluorescence; series mostly up to 54.9 µM;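 further: rhodamine fluorescence freed from ubiquitin-rhodamine substrate followed over time; top concentration of the series differs between compounds; on the % scale 0 is the no-effect control and ±100 the full control effect; nearly all actives have a fitted effect of over 35% in size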
# Procedure, shortened: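 Enzyme-free wells gave the negative control, while test wells held 1nM USP1/UAF1 preincubated with compound for 15 min at room temperature. Ub-Rho at 150nM final started the reaction, and fluorescence at 480/540 nm was recorded kinetically.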
# [15] = target: Cytochrome P450 3A4 (Homo sapiens) (UniProt P08684); assay: qHTS Assay for Inhibitors and Substrates of Cytochrome P450 3A4 (AID 884); conditions: recombinant CYP3A4, Luciferin-PPXE luminescence; series mostly up to 57.1 µM; further: potency means the concentration at half of the fitted maximal effect; nearly all actives have a fitted effect of over 50% in size
# Procedure, shortened: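 20 nM human CYP3A4 with 25 uM Luciferin-PPXE (at KM) in 200 mM KPO4, preincubated 10 min with compound; NADPH regeneration started a 60 min RT reaction. Luciferin detected by luminescence, normalized to 57 uM ketoconazole as full inhibition.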
# [16] = target: Cytochrome P450 3A4 (Homo sapiens) (UniProt P08684); assay: qHTS Assay for Activators of Cytochrome P450 3A4 (AID 885); conditions: recombinant CYP3A4, Luciferin-PPXE luminescence, 60 min; series mostly up to 57.1 µM; further: nearly all actives have a fitted effect of over 65% in size
# Procedure, shortened: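 Quantitative HTS format: compounds preincubated with 20nM human CYP3A4 and Luciferin-PPXE substrate at KM, reaction started by NADPH regeneration, stopped after 60 min, luciferase luminescence read 20 min later.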
# [17] = Confirmation and Secondary Assay for Modulators of Hemoglobin Beta Chain Splicing at IVS2 654 locus (AID 910); conditions: HeLa EGFP-654 splicing reporter, GFP fluorescence, 48 h; series mostly up to 38.3 µM;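 further: HeLa cells stably carrying EGFP split by mutant beta-globin IVS2-654 intron; % of control where 0% means no effect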
# Procedure, shortened: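 HeLa cells stably expressing EGFP interrupted by β-globin IVS2-654 intron, seeded overnight in Opti-MEM/2% FCS, then treated 2 days at 37 °C. Restored splicing read as total peak GFP intensity per well by laser scanning cytometry (488 nm excitation, 500–520 nm emission); 500 nM antisense PNA as control.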
# [18] = Confirmation and Secondary Assay for Modulators of Hemoglobin Beta Chain Splicing at IVS2 705 locus (AID 930); conditions: HeLa EGFP-705 splicing reporter, GFP fluorescence, 48 h; series mostly up to 38.3 µM;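 further: HeLa cells stably expressing the EGFP-705 splicing reporter; GFP fluorescence per well restored by corrected splicing of the IVS2-705 intron in EGFP; % of control where 0% means no effect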
# Procedure, shortened: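 Fluorescence gain (488 nm laser, 500-520 nm PMT) reflects restored correct splicing of a mutant IVS2-705 intron inside EGFP in stably transfected HeLa cells after 2-day compound treatment.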
# [19] = target: Rap guanine nucleotide exchange factor 3 (Homo sapiens) (UniProt O95398); assay: Confirmatory qHTS for agonist of cAMP-regulated guanine nucleotide exchange factor 3 (EPAC1) (AID 1645881); conditions: EPAC1 Rap1B BODIPY-GDP exchange fluorescence; series mostly up to 154 µM;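 further: EPAC1 catalysed release of BODIPY-GDP from Rap1B seen as fluorescence loss; 100% = effect of cAMP agonist control; nearly all actives have a fitted effect of over 75% in size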
# [20] = measured here: cell count channel max response
# [21] = measured here: lipid channel max response
# Sequence of Cytochrome P450 3A4 (Homo sapiens) (P08684 whole entry, looked up): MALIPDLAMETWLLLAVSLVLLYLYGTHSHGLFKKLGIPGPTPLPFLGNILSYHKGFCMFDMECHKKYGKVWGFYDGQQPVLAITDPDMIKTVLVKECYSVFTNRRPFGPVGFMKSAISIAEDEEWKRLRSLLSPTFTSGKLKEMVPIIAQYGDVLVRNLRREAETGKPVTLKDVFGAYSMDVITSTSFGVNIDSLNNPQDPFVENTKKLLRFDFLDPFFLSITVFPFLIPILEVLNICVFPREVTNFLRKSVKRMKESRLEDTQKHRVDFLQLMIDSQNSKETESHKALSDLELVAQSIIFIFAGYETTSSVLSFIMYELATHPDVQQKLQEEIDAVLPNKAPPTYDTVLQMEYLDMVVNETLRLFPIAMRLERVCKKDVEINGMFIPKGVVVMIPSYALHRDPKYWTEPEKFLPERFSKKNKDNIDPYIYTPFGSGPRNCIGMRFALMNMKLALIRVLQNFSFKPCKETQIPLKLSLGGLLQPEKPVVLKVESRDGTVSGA
# Sequence of Dual specificity protein kinase CLK4 (Homo sapiens) (Q9HAZ1 whole entry, looked up): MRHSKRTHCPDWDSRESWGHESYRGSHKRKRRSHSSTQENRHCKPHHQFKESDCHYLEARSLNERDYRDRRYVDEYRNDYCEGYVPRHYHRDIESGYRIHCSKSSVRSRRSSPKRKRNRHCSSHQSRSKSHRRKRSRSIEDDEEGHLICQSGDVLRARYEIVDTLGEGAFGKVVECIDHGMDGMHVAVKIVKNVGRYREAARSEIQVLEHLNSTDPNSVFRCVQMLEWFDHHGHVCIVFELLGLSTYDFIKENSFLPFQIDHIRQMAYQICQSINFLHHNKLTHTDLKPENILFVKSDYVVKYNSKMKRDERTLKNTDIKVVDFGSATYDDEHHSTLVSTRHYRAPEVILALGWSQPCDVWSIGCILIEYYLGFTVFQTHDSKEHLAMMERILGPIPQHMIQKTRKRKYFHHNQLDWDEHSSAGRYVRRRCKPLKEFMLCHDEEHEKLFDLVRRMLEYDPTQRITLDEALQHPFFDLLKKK
# Sequence of Glucocorticoid receptor (Homo sapiens) (P04150 whole entry, looked up, the tested form may be a part): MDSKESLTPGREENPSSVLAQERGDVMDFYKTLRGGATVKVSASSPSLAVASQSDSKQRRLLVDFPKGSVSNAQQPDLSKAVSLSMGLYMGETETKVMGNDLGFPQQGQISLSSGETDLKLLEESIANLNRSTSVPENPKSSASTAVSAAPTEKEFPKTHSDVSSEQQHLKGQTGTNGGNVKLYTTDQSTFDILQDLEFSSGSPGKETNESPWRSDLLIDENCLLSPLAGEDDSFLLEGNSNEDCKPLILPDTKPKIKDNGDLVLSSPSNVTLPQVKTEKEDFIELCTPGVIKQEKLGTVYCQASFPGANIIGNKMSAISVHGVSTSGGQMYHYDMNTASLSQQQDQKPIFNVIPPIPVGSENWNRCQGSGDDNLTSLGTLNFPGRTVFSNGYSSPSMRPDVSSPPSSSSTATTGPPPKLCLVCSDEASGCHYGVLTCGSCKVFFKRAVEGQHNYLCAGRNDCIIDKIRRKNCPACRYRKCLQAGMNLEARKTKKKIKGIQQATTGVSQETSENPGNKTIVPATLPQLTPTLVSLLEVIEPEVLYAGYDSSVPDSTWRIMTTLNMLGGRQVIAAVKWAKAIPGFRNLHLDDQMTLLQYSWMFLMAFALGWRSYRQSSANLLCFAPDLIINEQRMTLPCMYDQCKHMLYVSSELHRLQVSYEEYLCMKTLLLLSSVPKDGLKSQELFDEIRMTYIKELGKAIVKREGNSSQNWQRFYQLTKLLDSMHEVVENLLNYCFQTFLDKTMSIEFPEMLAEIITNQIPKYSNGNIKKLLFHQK
# Sequence of Rap guanine nucleotide exchange factor 3 (Homo sapiens) (O95398 whole entry, looked up): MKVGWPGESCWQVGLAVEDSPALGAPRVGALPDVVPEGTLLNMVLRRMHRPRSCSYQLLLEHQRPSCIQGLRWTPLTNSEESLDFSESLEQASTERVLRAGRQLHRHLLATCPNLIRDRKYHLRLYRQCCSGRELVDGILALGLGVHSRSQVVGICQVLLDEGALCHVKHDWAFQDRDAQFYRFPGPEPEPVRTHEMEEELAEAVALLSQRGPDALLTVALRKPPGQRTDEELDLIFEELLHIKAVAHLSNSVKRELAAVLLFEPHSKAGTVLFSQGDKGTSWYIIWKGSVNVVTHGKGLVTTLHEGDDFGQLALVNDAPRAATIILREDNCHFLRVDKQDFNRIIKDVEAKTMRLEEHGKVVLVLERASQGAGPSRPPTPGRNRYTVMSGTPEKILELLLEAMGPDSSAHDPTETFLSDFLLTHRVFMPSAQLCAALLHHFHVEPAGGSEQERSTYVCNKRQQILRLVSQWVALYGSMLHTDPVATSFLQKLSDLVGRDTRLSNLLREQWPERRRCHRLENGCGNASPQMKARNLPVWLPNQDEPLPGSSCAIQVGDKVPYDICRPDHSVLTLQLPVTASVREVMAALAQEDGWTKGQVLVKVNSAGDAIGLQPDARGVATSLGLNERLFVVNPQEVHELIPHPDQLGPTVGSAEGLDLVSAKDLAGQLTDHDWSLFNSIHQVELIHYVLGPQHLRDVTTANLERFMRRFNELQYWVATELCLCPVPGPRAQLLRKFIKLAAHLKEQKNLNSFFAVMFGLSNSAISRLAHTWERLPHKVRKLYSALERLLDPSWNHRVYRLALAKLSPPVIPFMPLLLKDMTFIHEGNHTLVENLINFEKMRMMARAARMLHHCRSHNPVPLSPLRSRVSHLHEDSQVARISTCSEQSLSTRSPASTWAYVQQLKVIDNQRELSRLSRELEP
# Sequence of Cytochrome P450 1A2 (Homo sapiens) (P05177 whole entry, looked up): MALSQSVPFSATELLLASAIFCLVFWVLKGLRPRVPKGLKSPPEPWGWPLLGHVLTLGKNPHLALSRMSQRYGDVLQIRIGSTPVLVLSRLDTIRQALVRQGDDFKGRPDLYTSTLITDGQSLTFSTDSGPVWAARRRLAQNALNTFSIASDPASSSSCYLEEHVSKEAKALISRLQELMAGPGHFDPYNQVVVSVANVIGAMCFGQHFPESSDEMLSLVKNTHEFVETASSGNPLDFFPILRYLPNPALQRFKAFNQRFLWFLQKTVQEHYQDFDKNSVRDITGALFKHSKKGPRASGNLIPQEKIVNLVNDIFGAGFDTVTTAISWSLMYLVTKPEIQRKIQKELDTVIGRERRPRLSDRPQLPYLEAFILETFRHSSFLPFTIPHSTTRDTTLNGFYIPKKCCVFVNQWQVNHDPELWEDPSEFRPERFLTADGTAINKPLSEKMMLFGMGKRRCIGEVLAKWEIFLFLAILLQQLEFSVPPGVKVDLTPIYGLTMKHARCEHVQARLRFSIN
# Sequence of Lysosomal acid glucosylceramidase (Homo sapiens) (P04062 whole entry, looked up): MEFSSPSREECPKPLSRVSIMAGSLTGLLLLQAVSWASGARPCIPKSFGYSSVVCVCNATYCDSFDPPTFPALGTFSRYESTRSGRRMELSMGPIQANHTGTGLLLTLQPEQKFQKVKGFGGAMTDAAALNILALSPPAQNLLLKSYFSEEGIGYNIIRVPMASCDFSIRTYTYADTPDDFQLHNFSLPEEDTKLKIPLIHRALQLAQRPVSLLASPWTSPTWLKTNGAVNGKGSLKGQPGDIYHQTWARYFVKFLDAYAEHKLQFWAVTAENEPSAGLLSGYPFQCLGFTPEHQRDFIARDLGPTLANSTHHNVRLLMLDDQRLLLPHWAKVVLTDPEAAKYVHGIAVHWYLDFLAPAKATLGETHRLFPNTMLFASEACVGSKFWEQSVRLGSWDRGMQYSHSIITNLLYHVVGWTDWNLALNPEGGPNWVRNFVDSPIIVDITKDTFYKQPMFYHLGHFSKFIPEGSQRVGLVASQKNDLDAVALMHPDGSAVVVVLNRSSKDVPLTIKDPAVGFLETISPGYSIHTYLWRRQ
# Sequence of Ubiquitin carboxyl-terminal hydrolase 1 (Homo sapiens) (O94782 whole entry, looked up): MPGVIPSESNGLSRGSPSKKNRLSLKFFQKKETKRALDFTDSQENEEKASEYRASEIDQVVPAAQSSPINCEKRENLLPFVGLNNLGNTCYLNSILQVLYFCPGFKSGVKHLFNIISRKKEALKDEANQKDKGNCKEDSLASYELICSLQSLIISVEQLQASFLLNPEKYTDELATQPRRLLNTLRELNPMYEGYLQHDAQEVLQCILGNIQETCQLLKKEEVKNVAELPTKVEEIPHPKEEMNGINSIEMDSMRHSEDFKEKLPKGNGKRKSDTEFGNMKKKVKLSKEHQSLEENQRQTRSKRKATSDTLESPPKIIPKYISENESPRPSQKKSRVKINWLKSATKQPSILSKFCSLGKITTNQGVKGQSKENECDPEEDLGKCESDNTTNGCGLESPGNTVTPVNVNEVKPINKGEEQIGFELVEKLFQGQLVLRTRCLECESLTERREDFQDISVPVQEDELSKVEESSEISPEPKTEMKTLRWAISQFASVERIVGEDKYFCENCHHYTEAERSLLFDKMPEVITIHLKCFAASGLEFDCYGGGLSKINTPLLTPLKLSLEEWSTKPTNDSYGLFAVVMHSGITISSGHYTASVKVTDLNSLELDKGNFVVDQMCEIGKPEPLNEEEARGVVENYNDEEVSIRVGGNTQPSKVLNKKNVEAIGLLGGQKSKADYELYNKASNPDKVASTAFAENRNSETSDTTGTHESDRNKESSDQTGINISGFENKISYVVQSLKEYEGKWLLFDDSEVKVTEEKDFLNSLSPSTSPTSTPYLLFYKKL
structure (smiles),measurement,setting,value
CN1CCN(c2ncc3nc(-c4cccc(C#N)c4)c(=O)n(CCC#N)c3n2)CC1,Potency,[1],> 11.4 µM (inactive)
same,"activity change, negative = inhibition",[2],-12.4% (inactive)
same,Potency,[3],inactive
same,"activity change, negative = inhibition",[4],17.8% (inactive)
same,"activity, negative = inhibition",[5],19.4% (inactive)
same,Potency,[6],> 9.22 µM (inactive)
same,Potency,[7],> 46 µM (inactive)
same,Potency,[8],inactive
same,Potency,[9],inactive
same,"activity change, negative = inhibition",[10],4.89% (inactive)
same,max response,[10]; [20],-1.32%
same,max response,[10]; [21],1.31%
same,Potency,[11],inactive
same,Potency,[12],inactive
same,Potency,[13],inactive
same,Potency,[14],inactive
COc1ccc(/C=C/C(=O)O)cc1OC,"activity change, negative = inhibition",[10],14.6% (inactive)
same,max response,[10]; [20],4.45%
same,max response,[10]; [21],26.5%
COC(=O)CC1C2(C)CC34OC5(C)O[C@@]6(C7/C(=C(/OC)C(C)C)C(=O)OC(c8ccoc8)[C@@]7(C)C(OC(=O)C(C)C)C(OC)[C@]6(O5)[C@@]13C)C(OC)[C@]4(OC)C2OC(C)=O (some centres undefined),Potency,[15],2.51 µM (active)
same,Potency,[16],inactive
same,Potency,[17],inactive
same,outcome,[18],inactive
same,"activity change, negative = inhibition",[10],-17.5% (inactive)
same,max response,[10]; [20],1.3%
same,max response,[10]; [21],-14.4%
same,Potency,[19],inactive
COc1cc(C)c(C(=O)Oc2cc(C)c(C(=O)O)c(O)c2C)c(OC)c1C,Potency,[16],inactive
same,Potency,[17],inactive
same,outcome,[18],inactive
same,"activity change, negative = inhibition",[10],7.39% (inactive)
same,max response,[10]; [20],9.06%
same,max response,[10]; [21],19.2%
same,Potency,[19],inactive
CCCC1O[C@@H]2C[C@H]3[C@@H]4CCC5=CC(=O)C=C[C@]5(C)C4[C@@H](O)C[C@]3(C)[C@]2(C(=O)CO)O1 (some centres undefined),"activity change, negative = inhibition",[10],0.423% (inactive)
same,max response,[10]; [20],-19.9%
same,max response,[10]; [21],-19.5%
O=C1C=CC2=C3c4cc(O)c(O)cc4CC3(O)COC2=C1O (centres undefined),Potency,[15],31.6 µM (active)
same,Potency,[16],inactive
same,Potency,[17],inactive
same,outcome,[18],inactive
same,"activity change, negative = inhibition",[10],6.15% (inactive)
same,max response,[10]; [20],11.8%
same,max response,[10]; [21],21%
same,Potency,[19],inactive
COc1ccc2c(c1OC)C(=O)OC2C1c2c(cc3c(c2OC)OCO3)CCN1C (centres undefined),"activity change, negative = inhibition",[2],11.6% [at 17.2 µM] (inactive)
same,"activity change, negative = inhibition",[4],-3.27% [at 17.2 µM] (inactive)
same,"activity, negative = inhibition",[5],9.27% [at 17.2 µM] (inactive)
same,Potency,[6],> 20.6 µM (inactive)
same,"activity change, negative = inhibition",[10],0.209% (inactive)
same,max response,[10]; [20],-33.3%
same,max response,[10]; [21],-33.7%
COC(=O)c1c(C)c2c(c(C)c1O)OC(=O)c1c(C)c(Cl)c(O)c(Cl)c1O2,Potency,[16],inactive
same,Potency,[17],inactive
same,outcome,[18],inactive
same,"activity change, negative = inhibition",[10],9.5% (inactive)
same,max response,[10]; [20],-4.72%
same,max response,[10]; [21],1.33%
same,Potency,[19],inactive
